Compound activity from PubChem.
FMDV antiviral: High Throughput Screening for Foot and Mouth Disease Virus Antivirals; FMDV antiviral cell-based qHTS; 410,000 tested, 1.2% active; Potency, µM (top dose mostly 57.9 µM), hits mostly inhibitors; AID 1159524, 2015; calls by dose curve; tested in HEK293T cells; also: read-out not given here; nearly all actives have a fitted effect of over 45% in size
Vaccinia mCherry: qHTS for Stage-Specific Inhibitors of Vaccinia Orthopoxvirus: mCherry Reporter Primary qHTS. 310,000 tested, 0.63% active. Potency, µM (doses to about 36.5 µM), usual class: inhibitors. Vaccinia virus mCherry reporter infection, fluorescence; calls by dose curve; tested in A549 cells; also: nearly all actives have a fitted effect of over 35% in size
Vaccinia Venus: qHTS for Stage-Specific Inhibitors of Vaccinia Orthopoxvirus: Venus Reporter Primary qHTS. Vaccinia virus Venus reporter expression, fluorescence. Potency, µM (series often up to 36.5 µM), most hits filed as inhibitors. 330,000 tested, 0.46% active; calls by dose curve; tested in A549 cells; also: nearly all actives have a fitted effect of over 30% in size
HCV inhibitor: qHTS Assay for Inhibitors of Hepatitis C Virus (HCV); Huh7.5.1 HCVcc-Cre infection, luciferase reporter, 44 h; Potency, µM (titrated, usually from 41.8 µM), actives largely listed as inhibitors; 340,000 tested, 3.4% active; AID 651820, 2012
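Cells (1,000/well) were plated 4 h before compound, then infected with HCVcc-Cre virus (~0.5 moi). After 44 h further culture, infection was read as luciferase luminescence following a 15 min substrate incubation at room temperature.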
FBPA Giardia inh: qHTS Assay for Inhibitors of Fructose-1,6-bisphosphate Aldolase from Giardia Lamblia. A8B2U2. purified Giardia FBPA. Potency, µM (series often up to 59.6 µM), most hits filed as inhibitors. 290,000 tested, 0.71% active; also: nearly all actives have a fitted effect of over 55% in size
Target sequence (A8B2U2 whole entry, looked up): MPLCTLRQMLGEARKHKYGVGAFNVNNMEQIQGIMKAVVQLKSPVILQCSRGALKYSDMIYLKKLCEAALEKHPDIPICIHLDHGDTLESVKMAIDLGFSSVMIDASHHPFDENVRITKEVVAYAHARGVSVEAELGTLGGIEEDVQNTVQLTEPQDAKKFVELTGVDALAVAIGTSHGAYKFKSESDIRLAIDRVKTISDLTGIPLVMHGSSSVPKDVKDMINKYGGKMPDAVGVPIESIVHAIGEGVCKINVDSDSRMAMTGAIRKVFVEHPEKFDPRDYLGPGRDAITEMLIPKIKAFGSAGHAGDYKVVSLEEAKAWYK
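Giardia FBPA (40 nM reagent) was preincubated 10 min at RT with compound (up to 57.5 uM final), then substrate plus GAPDH/TPI/NAD/arsenate coupling system with diaphorase/resazurin was added; resorufin fluorescence (525/598 nm) was read after 20 min.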
HCMV antiviral: qHTS Assay for inhibitors of the human cytomegalovirus (HCMV); HFF cells, HCMV-luciferase reporter, 72 h; stronger effect = lower value; activity change, negative = inhibition, % at 57.5 µM; 410,000 tested, 4.5% active; AID 1259415, 2018; in the data active = activity change below about -60%; inconclusive = no clear call, values can overlap the other calls; inactive = above about -39%
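Screen run at 2 compound doses on HFFs infected with reporter HCMV, MOI 1 PFU/cell. Luciferase activity from cell lysates at 72 h post infection gave inhibition relative to buffer-only and Salinomycin wells.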
Numbers stand for hits; 0 = inactive; ? = inconclusive; - = no result given; [ ] = remark or other dose. Compounds with a hit are over-represented: about 7.5% of the library has one in this group of screens. Unless noted, calls follow the shape of the dose curve; as a rule, active = well fitted curve in the direction sought with a large enough effect; inconclusive = small, poorly fitted or top-dose-only effect, or another doubt; inactive = no such curve, though single readings can be large; an effect the other way counts as inactive or inconclusive.

SMILES	FMDV antiviral	Vaccinia mCherry	Vaccinia Venus	HCV inhibitor	FBPA Giardia inh	HCMV antiviral
Cc1ccc(-n2c(C)cc(/C=N/NC(=O)c3ccc(CN4CCOCC4)cc3)c2C)cc1	?	-	-	10µM	0[12.9 µM]	?
CC1CCCCN1CC(O)COCc1ccc(Cl)cc1 (stereo not given)	0	?	0	0	0	0
C/C(=N\NC(=O)c1cccc(N/N=C(\C)c2cc(O)ccc2O)c1)c1cc(O)ccc1O	0	?	0	?	0	-78.0
CCOc1ccc(/C=C/C(=O)c2ccc(-c3ccccc3)cc2)cc1	0	0	0	0	0	-61
Cc1cc(CNCc2cn(C)nc2-c2ccc(Oc3ccccc3)cc2)on1	?	?	0	?	0	-68
NC(=S)N/N=C\c1ccc(-c2cccc(Cl)c2Cl)o1	0	-	6.3µM	0	0	0
COc1cccc(C(C(=O)NC2CCCCC2)N(C(=O)Cc2cccs2)c2ccc(-n3cnnn3)c(OC)c2)c1 (stereo not given)	0	-	-	?	0	0
COc1ccccc1NC(=O)Cc1csc(NC(=S)Nc2ccc(C)cc2)n1	?	-	-	?	-	-101.5
CN(C(=O)CN1CCN(c2cc(-c3ccc(-c4ccccc4)cc3)ncn2)CC1)c1ccccc1	22µM	?	?	-	-	-67
Cc1cccc(-c2nc3scc(CCNS(=O)(=O)c4ccc5c(c4)OCCO5)n3n2)c1	0	0	0	-	-	0
COc1ccc(NC(=O)c2ccccc2)cc1	0	0	0	0.56µM	-	0
O=C(/C=C/c1cccc(F)c1)NC1CCN(Cc2ccccc2)CC1	0	0	0	0	0	-63
CC(C)C[C@@H]1COc2cccc(NC3CC3)c2S(=O)(=O)N1	-	-	-	-	-	0
Cc1cccc(C(=O)O[C@@H]2[C@H](Cc3ccccc3)NS(=O)(=O)[C@H]3C[C@@H]4C=C[C@]23O4)c1	0	0	0	0	-	0
O=C(NCCCn1ccnc1)c1ccc(N2CCCCCC2)c([N+](=O)[O-])c1	0	0	0	0	0	-60.9
C=CCc1cccc(/C=N/NC(=O)C(C)Nc2ccc(C)cc2)c1O (stereo not given)	?	0	?	10µM	0	-89
CC(C)N1CCC(N2CCN(Cc3cnc(-c4ccccc4)s3)CC2CCO)CC1 (stereo not given)	0	0	0	?	0	0
CC(C)N1CCC(N2CCN(C/C=C/c3ccc(F)cc3)CC2CCO)CC1 (stereo not given)	0	0	0	10µM	0	0
O=C(CCl)Nc1cccc(Oc2ccccc2)c1	13µM	0	0	?	0	-97
Cc1cc(C)cc(OCC(=O)OC/C(O)=C(\C#N)c2nc3ccccc3[nH]2)c1	0	0	0	0	0	-81
CCc1cc[n+](CC(=O)c2ccc(F)cc2)cc1C(=O)O	-	0	0	-	-	-
O=C1Nc2ccccc2-n2nnnc2C1N1CCN(C(=O)c2ccco2)CC1 (stereo not given)	0	0	0	-	-	0
c1ccc(-c2nnc(NC3=NCCC3)o2)cc1	0	0	0	0	0	0
O=C(CCCN1C(=O)/C(=C/c2ccccc2Cl)SC1=S)NCCCN1CCOCC1	?	0	0	0	0	?
CC(=O)NC1C(Oc2ccc3c(C)cc(=O)oc3c2)OC(COC(C)=O)C(OC(C)=O)C1OC(C)=O (stereo not given)	0	0	0	0	0	0
SMILES	FMDV antiviral	Vaccinia mCherry	Vaccinia Venus	HCV inhibitor	FBPA Giardia inh	HCMV antiviral
COc1cccc(C(=O)Nc2cccc(NC(=O)c3ccc(Cl)cc3Cl)c2)c1	0	0	0	-	-	?
O=C(N/N=C/c1cn(-c2ccccc2)nc1-c1cccnc1)c1ccccc1	0	0	0	?	0	0
O=C(CSc1nnc(NC2CCCCC2)s1)Nc1ccc2c(c1)C(=O)c1ccccc1C2=O	0	-	-	10µM	0	0
COC(=O)c1ccc(COC(=O)c2[nH]c(C)c(C(C)=O)c2C)o1	12.6µM	-	?	2.24µM	0	0
COc1ccccc1NC(=O)COC(=O)Cn1cnc2c1c(=O)n(C)c(=O)n2C	0	0	0	0	-	0
O=S(=O)(Nc1ccc(Cc2ccncc2)cc1)c1ccc(Cl)cc1	0	0	0	11µM	0	-65
CCOC(=O)C1(Cc2cccc(Cl)c2)CCCN(C(=O)c2ccco2)C1 (stereo not given)	0	-	-	0	0	0
Cc1ccc(N(C)S(=O)(=O)c2cccc(C(=O)N(C)Cc3cnn(-c4ccccc4)c3)c2)cc1	?	?	0	?	-	-67
CCOC(=O)CSc1nc2ccc(NC(=O)CSc3nnnn3Cc3ccccc3)cc2s1	0	-	-	0	0	0
O=C(C1CCCCN1S(=O)(=O)c1ccccc1)N1CCCCC1 (stereo not given)	0	-	-	?	-	0
Cc1cccc(C)c1NC(=O)Cn1cc(S(=O)(=O)Cc2ccc(F)cc2)c2ccccc21	0	0	0	-	-	0
Cc1ccc2[nH]c(C(=O)N/N=C/c3ccccc3C(=O)O)c(-c3ccccc3)c2c1	0	-	-	0	0	0
COc1cc(OC)cc(C2=Cc3ccccc3C(CC(C)=O)N2c2ccc(-c3cncnc3)cc2)c1 (stereo not given)	0	0	0	-	-	0
Cc1cc(C)c2ccc(N)nc2c1O	0	12.6µM	?	11.2µM	0	-104.9
Cc1cc(C)cc(OCC(=O)NNC(=S)NC(=O)C2CC2)c1	?	?	0	0	-	-80
CN1CCN(c2ncc3ncc(=O)n(CCc4ccccc4)c3n2)CC1	0	-	-	-	0	-
O=C(CN1CCN(CCN2C(=O)c3cccc4cccc(c34)C2=O)CC1)c1ccc(Cl)cc1	-	-	-	?	0	-
O=C(Nc1cccc(Br)c1)c1ccc(OC2CSC2)cc1	-	-	-	-	0	-
CCOc1ccc(N2CC(C(=O)Nc3cccc(S(=O)(=O)N4CCOCC4)c3)CC2=O)cc1 (stereo not given)	0	0	0	-	-	0
Cc1cc(OCC(=O)Nc2ccccc2C)no1	0	-	-	0	-	?
CC(C)(C)C(=O)Nc1sc(-c2ccccc2)cc1C(=O)O	0	?	0	0	0	-64
COc1cc(-c2nc3ccc4ccccc4c3c3c2CCC3)cc(OC)c1OC	?	?	?	5.62µM	0	0
CCOc1cc(C2c3c(oc4ccc(F)cc4c3=O)C(=O)N2Cc2ccco2)ccc1O (stereo not given)	0	0	0	-	-	0
CC(C)(C)OC(=O)NCCCCCNC(=O)c1nc[nH]c1C(=O)NCCCCCNC(=O)OC(C)(C)C	13µM	?	?	10µM	-	-75
COc1cc(-c2cc(C(=O)NCc3ccco3)c3ccccc3n2)cc(OC)c1OC	0	0	0	?	0	0
